# From PubChem
# An excerpt weighted towards active compounds, which were near 12% of everything screened.
# HP1b binding inh = blocks HP1-beta chromodomain binding to methylated histone tails; AlphaScreen HP1-beta / biotin-H3K9me3 peptide binding; Potency, µM (series often up to 114 µM), without a hit: at the top dose activity change, negative = inhibition, actives largely listed as inhibitors; actives 0.56% (n = 390,000); further: nearly all actives have a fitted effect of over 70% in size
#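 HP1-beta protein (50 nM final) preincubated 30 min at room temperature with biotinylated H3(1-18)K9me3 peptide (50 nM) in PBS pH 7.4, 0.01% Tween-20, then compound added for 30 min. AlphaScreen streptavidin donor/nickel chelate acceptor beads (10 ug/mL final), 30 min dark, luminescence read.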
# G9a block = blocks human histone lysine methyltransferase G9a. Q96KQ7. AID 504332. G9a H3K9 monomethylation, AlphaScreen, 2 h. Potency, µM (top dose mostly 102 µM), without a hit: at the highest dose activity, negative = inhibition, actives largely listed as inhibitors. actives 8.8% (n = 350,000); further: on the % scale 0 is the no-effect control and ±100 the full control effect; nearly all actives have a fitted effect of over 75% in size
#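 Enzyme 20 nM + cpd, 15 min RT; add b-H3K9 pep 500 nM / SAM 20 uM; 2 h RT; anti-H3K9me1 Ab 0.5 ug/mL + SA donor / anti-rabbit acceptor beads 20 ug/mL each, 10 min; AlphaScreen read.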
# JMJD2A Tudor inh = inhibitors of human JMJD2A Tudor domain. actives 4.4% (n = 390,000). Potency, µM (series often up to 114 µM), for inactives: top-dose activity change, negative = inhibition, hits mostly inhibitors. AlphaScreen JMJD2A-Tudor / H3K4me3 peptide binding; further: on the % scale 0 is the no-effect control and ±100 the full control effect; nearly all actives have a fitted effect of over 50% in size
# Sfp PPTase inh = Sfp phosphopantetheinyl transferase inhibition | Potency, µM, inactives show largest response in the series, negative = inhibition, actives largely listed as inhibitors | Biochemical Sfp PPTase activity, qHTS | actives 3.5% (n = 310,000) | Q9F4F7;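 further: the enzyme is Sfp with the accession as filed and its product quenches rhodamine fluorescence; 0% = enzyme reaction without inhibitor and -100% = no enzyme wells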
#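 Reaction rates are the 30-min fluorescence difference (ex 525, em 598 nm) in wells containing 15 nM Sfp, 5 uM rhodamine-CoA and 12.5 uM BHQ-2-YbbR at pH 7.6 with 10 mM MgCl2.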
# PLK1 PBD inh = inhibitors of human PLK1 polo-box domain binding; Plk1 PBD binding of FITC phosphopeptide, fluorescence polarization; Potency, µM, for inactives: max response, negative = inhibition, actives largely listed as inhibitors; actives 2.8% (n = 360,000); AID 720504; further: series mostly up to about 57 µM; on the % scale 0 is the no-effect control and ±100 the full control effect; nearly all actives have a fitted effect of over 65% in size
# Target sequence (P53350 whole entry, looked up, the tested form may be a part): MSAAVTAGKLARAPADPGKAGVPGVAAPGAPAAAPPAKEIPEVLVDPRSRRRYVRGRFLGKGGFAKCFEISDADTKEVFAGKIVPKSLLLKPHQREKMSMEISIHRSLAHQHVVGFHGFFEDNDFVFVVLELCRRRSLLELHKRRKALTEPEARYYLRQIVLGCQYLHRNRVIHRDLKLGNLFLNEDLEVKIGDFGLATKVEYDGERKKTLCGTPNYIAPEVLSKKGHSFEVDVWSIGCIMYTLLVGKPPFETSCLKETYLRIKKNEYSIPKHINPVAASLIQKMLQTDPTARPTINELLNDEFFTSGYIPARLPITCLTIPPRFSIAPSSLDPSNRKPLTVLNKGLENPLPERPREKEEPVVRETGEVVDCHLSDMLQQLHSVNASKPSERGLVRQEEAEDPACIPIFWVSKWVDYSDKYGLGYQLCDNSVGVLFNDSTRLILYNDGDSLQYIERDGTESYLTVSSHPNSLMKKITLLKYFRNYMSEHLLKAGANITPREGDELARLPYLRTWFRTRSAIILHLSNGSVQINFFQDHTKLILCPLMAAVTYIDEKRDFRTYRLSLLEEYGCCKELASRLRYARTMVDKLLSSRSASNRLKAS
# BAZ2B inh = inhibitors of human BAZ2B bromodomain. Potency, µM (top dose mostly 114 µM), for inactives: at the highest dose activity change, negative = inhibition, usual class: inhibitors. AlphaScreen BAZ2B-H3K14Ac peptide displacement. actives 4.4% (n = 360,000). Q9UIF8; further: on the % scale 0 is the no-effect control and ±100 the full control effect; nearly all actives have a fitted effect of over 60% in size
#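 AlphaScreen displacement: compounds (up to 110uM) incubated 30 min at room temperature with a preformed 50 nM BAZ2B/50 nM biotinylated H3K14Ac peptide complex in PBS pH 7.4 with Tween-20. Donor and acceptor beads at 10 ug/mL final added, 20 min light-protected before reading.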
# Starred values were filed as active, the others as inactive; ? = inconclusive; nt = no result given; ! = repeats disagree; [ ] = dose if it differs, or a comment. The call rests on the fitted dose curve; in most records, active means well fitted curve in the direction sought with a large enough effect; inconclusive means small, poorly fitted or top-dose-only effect, or another doubt; inactive means no such curve, though single readings can be large; an effect the other way counts as inactive or inconclusive. Potency means the concentration at half of the fitted maximal effect.
SMILES,HP1b binding inh,G9a block,JMJD2A Tudor inh,Sfp PPTase inh,PLK1 PBD inh,BAZ2B inh
c1cncc(CNC2CCCC2)c1,39%,8%[0.501 µM],?,-1%,-22%,?
Cc1ccc(N2C(=O)NC(=O)/C(=C\c3cnc(-c4ccccc4)nc3)C2=O)cc1,-19%,?,?,56µM*,8.4µM*,1%
O=C(N[C@@H]1CN2CCC1CC2)c1cc(Cl)cc2[nH]cnc12,nt,nt,nt,2%,nt,nt
CC1=NN(c2ccccc2)C(=O)C1/C=C1\C(=O)NC(=O)N(c2ccc(C)c(C)c2)C1=O (stereo not given),-14%,45µM*,-5%[11.4 µM],-20%,21µM*,?
c1ccc2oc(-c3ccc4c(c3)CNCc3cnnn3-4)cc2c1,nt,nt,nt,nt,-5%,nt
C=C(C)C1CCC(C)=CC1c1c(O)cc(O)cc1CCCCC (stereo not given),nt,?,nt,-1%,nt,nt
O=C(c1ccccc1)c1ccccc1N=Cc1c(O)[nH]c(=O)[nH]c1=O,45%,?,-27%,7%,-2%,?
CC(C)NC(=O)N1CCCC2(CCN(C(=O)Oc3ccccc3)CC2)C1,nt,35%[12.7 µM],nt,-1%,nt,nt
COc1ccc(N2C(=O)NC(=O)/C(=C\c3ccccc3[N+](=O)[O-])C2=O)cc1,13%,8.9µM*,-16%,40µM*,12µM*,-15%
Cc1cccc(CN2CCN(c3ccc(Cl)cc3)CC2)c1,?,32µM*,22µM*,-15%,4%,50µM*
O=C(O)CCC(CP(=O)(O)O)C(=O)O (stereo not given),nt,nt,nt,-7%,nt,nt
CC(=O)c1ccc2c(c1)OCO2,35%,-46%,-12%,0%,2%,-1%
CCn1c(O)c(/C=N/NC(=O)c2ccncc2)c(=O)[nH]c1=S,48%,-22%[59 µM],71µM*,-6%,-3%,35µM*
Cc1ccc(N2C(=O)NC(=O)/C(=C\c3cn(CC(=O)O)c4ccccc34)C2=O)cc1,28%,25µM*,-9%,-25%,27µM*,?
Cc1cc(/C=C2/C(=O)NC(=O)N(Cc3ccco3)C2=O)c(C)n1-c1ccccc1O,-8%,nt,?,6%,-24%,35µM*
CCCCN1C(=O)/C(=C/c2ccc(N(C)C)cc2)C(=O)N(Cc2ccco2)C1=O,-17%,-4%[12.7 µM],?,-18%,?,?
Cc1ccccc1N1C(=O)NC(=O)/C(=C/c2ccc(N3CCOCC3)o2)C1=O,28%,?,1%,8%,90%,-19%
Cn1cc(C(=O)OCC(=O)NC2CCCCC2)c2ccccc21,31%,35%[12.7 µM],-10%,nt,-6%,10%
COC(=O)C1=C(c2ccc(OC)c(OC)c2)C[C@@H]2CC[C@H]1N2C(=O)NCCCOC(C)C,23%,20%[2.33 µM],-14%,nt,-8%,8%
O=C(OC1Cc2c(O)cc(O)cc2OC1c1cc(O)c(O)c(O)c1)c1cc(O)c(O)c(O)c1 (stereo not given),nt,nt,nt,18µM*,nt,nt
O=C(CC1NCCC[C@H]1O)Cn1cnc2cc(Br)c(Cl)cc2c1=O (stereo not given in full),nt,-50%[12.7 µM],nt,?,nt,nt
c1cc2c(cc1CCNC1C3CC4CC(C3)CC1C4)OCO2 (stereo not given),-22%,25µM*,4µM*,-5%,0%,?
S=c1[nH]nc(-c2cccs2)n1C1CCCCC1,10%,nt,6.3µM*,?,-22%,-4%
Cc1ccc(-c2nc(CN3C(=O)CN=C(c4ccccc4)c4ccccc43)c(C)o2)cc1,43%,?,3%,nt,nt,4%
C=C1C([C@@H](O)C[C@H](C)C2O[C@@]3(CCCCO3)CC[C@H]2C)OC2CC[C@@]3(CC[C@@H](/C=C/[C@@H](C)C4CC(C)=C[C@]5(O4)O[C@H](C[C@@](C)(O)C(=O)O)CCC5O)O3)OC2[C@@H]1O (stereo not given in full),nt,12%[59 µM],nt,-2%,nt,nt
SMILES,HP1b binding inh,G9a block,JMJD2A Tudor inh,Sfp PPTase inh,PLK1 PBD inh,BAZ2B inh
COc1ccccc1C(=O)Nc1ccc2c(c1)CC1(C(=O)N(C)C(=O)N(C)C1=O)C1CCCN21 (stereo not given),8%[57 µM],32µM*,-31%,-5%,-25%,-20%
Cc1cc(OCC(=O)NC(Cc2ccc(Cl)cc2)C(=O)O)c2c3c(c(=O)oc2c1)CCCC3 (stereo not given),39%,-27%[12.7 µM],-4%,10%,-8%,-24%
O=C(N/N=C/c1c(O)n(CCc2ccccc2)c(=O)[nH]c1=O)c1ccccc1,39%,nt,-35%,9%,-4%,79µM*
Cc1cc(C(=O)CS(=O)c2ccc(F)cc2)cc(C)c1OC(=O)N(C)C (stereo not given),34%,40µM*,-7%,?,12µM*,-13%
Cc1cc2c(C(C)C)c(O)c(O)c(C=O)c2c(O)c1-c1c(C)cc2c(C(C)C)c(O)c(O)c(C=O)c2c1O,nt,9.5µM*,nt,89µM*!,nt,16µM*
Cc1cccc(NP2(=O)NCCCN2)c1,-16%,nt,-17%,nt,-8%,nt
Cc1ccccc1-n1c(O)c(/C=N/N2CCOCC2)c(=O)[nH]c1=S,18%,?,-29%,-26%,3%,?
CCN(CC)C(=O)c1ccc(NC(=O)c2cccc(S(=O)(=O)N3CCN(Cc4ccccc4)CC3)c2)cc1,-11%,10%[12.7 µM],-34%,nt,-4%,-10%
CC(C)C[C@H]1C(=O)N2CCC[C@@H]2[C@@]2(O)O[C@](NC(=O)[C@@H]3C=C4c5cccc6[nH]cc(c56)C[C@@H]4N(C)C3)(C(C)C)C(=O)N12,nt,?,nt,-17%,nt,nt
O=C(O)CCCc1ccc(N(CCCl)CCCl)cc1,22%,-1%[59 µM],-31%,-9%,-21%,56µM*
CCC1(c2ccccc2)CCC(=O)NC1=O (stereo not given),nt,8%[59 µM],nt,17%,nt,nt
NCCCNCCCCNCCCNC(=O)Cc1ccc(O)cc1,nt,7%[12.7 µM],nt,18%,nt,nt
NCC1OC(O[C@H]2[C@H](O)[C@@H](OC3C(O)C(N)CC(N)C3OC3OC(CO)C(O)C(O)C3N)O[C@@H]2CO)C(N)C(O)C1O (stereo not given in full),nt,6µM*,nt,nt,nt,nt
O=CC(Br)P(=O)(N1CCOCC1)N1CCOCC1 (stereo not given),-23%,nt,-16%,25µM*,?,-6%
Brc1nc(-c2ccccc2)nc(-c2ccccc2)c1Br,57%,nt,13%,nt,2%,nt
Cn1c(O)c(C(=Nc2ccccc2)SCc2ccc(Cl)cc2)c(=O)n(C)c1=O,60%,?,?,45µM*,27µM*,?
COc1ccc(/C=C2/C(=O)NC(=O)N(c3ccc(C)c(C)c3)C2=O)cc1CN1C(=O)c2ccccc2C1=O,-11%,11µM*,50µM*,40µM*,4.2µM*,50µM*
Cc1cccc(CNCCc2c[nH]c3ccccc23)c1,13%,nt,?,-19%,11%,40µM*
O=c1[nH]c(=O)n(Cc2ccccc2)c(O)c1C=Nc1ccc(CN2CCOCC2)cc1,21%,?,-7%,56µM*,-3%,43%
C[n+]1cccc(C(=O)N/N=C/c2ccc3c(c2)OCO3)c1,3%,?,-4%,-16%,-1%,50µM*
O=S(=O)(c1cccc(C(F)(F)F)c1)N1Cc2ccccc2-n2nncc2C1,nt,nt,nt,nt,-4%,nt
